Data published in PubChem BioAssay AID1159580 (chemical genetic matrix, 2015).
In all, about 5,500 compounds went through this assay and about 2,000 (36%) were called active. About 18% were inconclusive and are not listed. Cut-off read from the data, not from the text of the source: active = normalized growth mostly below about 0.91 (no sharp cut-off); inconclusive = no clear call, values can overlap the other calls; inactive = mostly above about 0.92. Some of the results follow.

Assay: chemical genetic growth profiling, strain panel (AID 1159580);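 note: tested at 20 µM; growth read once vehicle control cultures reached saturation at 30 °C; 1 = growth at the plate median or of vehicle wells; lower values mean less growth of the strain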
Settings: growth OD

Measured: normalized growth

NCC(O)CC(=O)O (centres undefined)
inactive: S. cerevisiae deletion strains, locus YKL009W, strain mrt4, active compounds read low 0.991 | S. cerevisiae deletion strains, locus YKL068W, active compounds read low 0.999 | S. cerevisiae deletion strains, locus YKL085W, strain MDH1 (second series), active compounds read low 1 | S. cerevisiae deletion strains, locus YKL085W, strain MDH1, active compounds read low 1 | S. cerevisiae deletion strains, locus YKL160W, strain elf1, active compounds read low 1.02 | S. cerevisiae deletion strains, locus YKL190W, strain CNB1, active compounds read low 1.02 | S. cerevisiae deletion strains, locus YKR001C, strain vps1, active compounds read low 1 | S. cerevisiae deletion strains, locus YKR026C, strain gcn3, active compounds read low 0.959 | S. cerevisiae deletion strains, locus YKR091W, strain srl3, active compounds read low 0.974 | S. cerevisiae deletion strains, locus YLL001W, strain dnm1, active compounds read low 0.987 | S. cerevisiae deletion strains, locus YLL026W, active compounds read low 0.996 | S. cerevisiae deletion strains, locus YLL041C, strain sdh2, active compounds read low 1 | S. cerevisiae deletion strains, locus YLR027C, strain aat2, active compounds read low 0.97 | S. cerevisiae deletion strains, locus YLR039C, strain RIC1, active compounds read low 1.04 | S. cerevisiae deletion strains, locus YLR058C, strain SHM2, active compounds read low 1.02 | S. cerevisiae deletion strains, locus YLR102C, strain apc9, active compounds read low 1 | S. cerevisiae deletion strains, locus YLR113W, strain HOG1, active compounds read low 0.976 | S. cerevisiae deletion strains, locus YLR221C, strain rsa3, active compounds read low 1.01 | S. cerevisiae deletion strains, locus YLR258W, strain gsy2, active compounds read low 1 | S. cerevisiae deletion strains, locus YLR262C, strain YPT6 (second series), active compounds read low 1 | S. cerevisiae deletion strains, locus YLR262C, strain YPT6, active compounds read low 1.03 | S. cerevisiae deletion strains, locus YLR268W, strain sec22, active compounds read low 0.998 | S. cerevisiae deletion strains, locus YLR320W, strain mms22, active compounds read low 1 | S. cerevisiae deletion strains, locus YLR330W, strain CHS5, active compounds read low 1.01 | S. cerevisiae deletion strains, locus YLR342W, strain FKS1 (second series), active compounds read low 1.02 | S. cerevisiae deletion strains, locus YLR342W, strain FKS1, active compounds read low 0.968 | S. cerevisiae deletion strains, locus YLR357W, strain rsc2, active compounds read low 0.972 | S. cerevisiae deletion strains, locus YLR370C, strain arc18, active compounds read low 0.973 | S. cerevisiae deletion strains, locus YLR371W, strain rom2, active compounds read low 1 | S. cerevisiae deletion strains, locus YLR384C, strain iki3, active compounds read low 0.979 | S. cerevisiae deletion strains, locus YLR418C, strain cdc73, active compounds read low 0.988 | S. cerevisiae deletion strains, locus YML016C, strain PPZ1, active compounds read low 1.01 | S. cerevisiae deletion strains, locus YML032C, strain rad52, active compounds read low 1.01 | S. cerevisiae deletion strains, locus YML120C, strain ndi1, active compounds read low 0.994 | S. cerevisiae deletion strains, locus YML124C, strain tub3, active compounds read low 1 | S. cerevisiae deletion strains, locus YMR058W, strain fet3, active compounds read low 0.972 | S. cerevisiae deletion strains, locus YMR078C, strain ctf18, active compounds read low 1 | S. cerevisiae deletion strains, locus YMR125W, strain sto1, active compounds read low 0.958 | S. cerevisiae deletion strains, locus YMR129W, active compounds read low 0.978 | S. cerevisiae deletion strains, locus YMR205C, strain PFK2, active compounds read low 0.965 | S. cerevisiae deletion strains, locus YMR223W, strain ubp8, active compounds read low 1 | S. cerevisiae deletion strains, locus YMR231W, strain pep5, active compounds read low 0.968 | S. cerevisiae deletion strains, locus YMR263W, strain SAP30, active compounds read low 1.01 | S. cerevisiae deletion strains, locus YMR307W, strain GAS1, active compounds read low 0.988 | S. cerevisiae deletion strains, locus YNL067W, strain RPL9B, active compounds read low 1.01 | S. cerevisiae deletion strains, locus YNL071W, strain lat1, active compounds read low 0.981 | S. cerevisiae deletion strains, locus YNL128W, strain TEP1, active compounds read low 1.02 | S. cerevisiae deletion strains, locus YNL183C, strain NPR1, active compounds read low 0.931 | S. cerevisiae deletion strains, locus YNL209W, strain ssb2, active compounds read low 0.985 | S. cerevisiae deletion strains, locus YNL233W, strain BNI4, active compounds read low 1.04 | S. cerevisiae deletion strains, locus YNL248C, strain rpa49, active compounds read low 1.02 | S. cerevisiae deletion strains, locus YNL250W, strain rad50, active compounds read low 0.99 | S. cerevisiae deletion strains, locus YNL271C, strain bni1, active compounds read low 0.992 | S. cerevisiae deletion strains, locus YNL298W, strain CLA4, active compounds read low 0.992 | S. cerevisiae deletion strains, locus YNL307C, strain MCK1, active compounds read low 1.01 | S. cerevisiae deletion strains, locus YNL322C, strain KRE1 (second series), active compounds read low 0.958 | S. cerevisiae deletion strains, locus YNL322C, strain KRE1, active compounds read low 1.02 | S. cerevisiae deletion strains, locus YNR049C, strain mso1, active compounds read low 0.983 | S. cerevisiae deletion strains, locus YNR052C, strain pop2, active compounds read low 1 | S. cerevisiae deletion strains, locus YOL006C, strain TOP1, active compounds read low 0.988 | S. cerevisiae deletion strains, locus YOL012C, strain htz1 0.788 | S. cerevisiae deletion strains, locus YOL147C, strain pex11, active compounds read low 1 | S. cerevisiae deletion strains, locus YOR001W, strain rrp6, active compounds read low 1.02 | S. cerevisiae deletion strains, locus YOR061W, strain CKA2, active compounds read low 1.01 | S. cerevisiae deletion strains, locus YOR069W, strain VPS5, active compounds read low 1.01 | S. cerevisiae deletion strains, locus YOR070C, strain gyp1, active compounds read low 0.991 | S. cerevisiae deletion strains, locus YOR080W, strain dia2, active compounds read low 0.979 | S. cerevisiae deletion strains, locus YOR083W, strain WHI5, active compounds read low 1.03 | S. cerevisiae deletion strains, locus YOR106W, strain vam3, active compounds read low 0.978 | S. cerevisiae deletion strains, locus YOR136W, strain idh2, active compounds read low 1 | S. cerevisiae deletion strains, locus YOR144C, strain elg1, active compounds read low 0.999 | S. cerevisiae deletion strains, locus YOR184W, strain ser1, active compounds read low 1 | S. cerevisiae deletion strains, locus YOR231W, strain MKK1, active compounds read low 1.02 | S. cerevisiae deletion strains, locus YOR265W, strain rbl2, active compounds read low 0.989 | S. cerevisiae deletion strains, locus YOR270C, strain vph1, active compounds read low 0.987 | S. cerevisiae deletion strains, locus YOR290C, strain snf2, active compounds read low 0.938 | S. cerevisiae deletion strains, locus YOR316C, strain cot1, active compounds read low 1.01 | S. cerevisiae deletion strains, locus YPL051W, strain arl3, active compounds read low 1.02 | S. cerevisiae deletion strains, locus YPL078C, strain atp4, active compounds read low 0.998 | S. cerevisiae deletion strains, locus YPL106C, strain sse1, active compounds read low 0.985 | S. cerevisiae deletion strains, locus YPL240C, strain hsp82, active compounds read low 1 | S. cerevisiae deletion strains, locus YPL241C, strain CIN2, active compounds read low 1.01 | S. cerevisiae deletion strains, locus YPL256C, strain CLN2, active compounds read low 1.01 | S. cerevisiae deletion strains, locus YPR119W, strain clb2, active compounds read low 0.996 | S. cerevisiae deletion strains, locus YPR141C, strain kar3, active compounds read low 0.994 | S. cerevisiae deletion strains, locus YPR163C, strain tif3, active compounds read low 0.993 | S. cerevisiae deletion strains, locus YPR167C, strain met16, active compounds read low 0.995 | S. cerevisiae deletion strains, strain wtn01, active compounds read low 0.99 | S. cerevisiae strains, strain wild type, active compounds read low 1.02
